The list is not random: actives were taken first. Their share in the collection is about 1.8%.
PrPC surface inh = inhibitors of human cell surface prion protein PrPC, primary screen, cell-based, TR-FRET; Major prion protein (Homo sapiens), P04156; 370,000 compounds, 0.43% hits; AID 720596, 2013; inhibition, % at 13.8 µM; TR-FRET read-out; in the data active = inhibition above about 24%; note: 0% = median of the test wells and 100% = reference compound wells
Sa RN4220 lethal = growth inhibition of S. aureus RN4220, primary screen, OD600. 16 h. inhibition, % (test concentration not listed). AID 1259311, 2017. 330,000 compounds, 0.33% hits; in the data active = inhibition above about 85%;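 note: plate controls were untreated cells for no effect and reference antibiotic for full effect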
ugtP null kill = growth inhibition of ugtP-null S. aureus, primary screen, RN4220 ugtP deletion, OD600. 16 h. growth inhibition, % (no concentration beside the values). 330,000 compounds, 0.54% hits. AID 1259309, 2017; in the data active = growth inhibition above about 68%;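 note: plate controls were untreated wells for no effect and antibiotic for full effect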
DUSP3 inh = VHR1 phosphatase inhibitors, primary screen, biochemical, absorbance, uHTS; Dual specificity protein phosphatase 3 (Homo sapiens), P51452; recombinant VHR phosphatase, pNPP absorbance; inhibition, % at 13.3 µM; 290,000 compounds, 0.52% hits; in the data active = inhibition above about 50%
Target sequence (P51452 whole entry, looked up): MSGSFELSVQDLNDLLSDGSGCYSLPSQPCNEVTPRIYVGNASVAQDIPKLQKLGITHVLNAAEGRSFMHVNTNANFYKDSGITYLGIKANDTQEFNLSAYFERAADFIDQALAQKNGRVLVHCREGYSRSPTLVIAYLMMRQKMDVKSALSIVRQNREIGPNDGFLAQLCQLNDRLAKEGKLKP
PfHsp40 rescue = rescue of yeast from PfHsp40 toxicity, primary screen, S. cerevisiae, ATP luminescence; S. cerevisiae expressing PfHsp40, growth rescue; growth rescue, % at 12.5 µM; 340,000 compounds, 0.68% hits; in the data active = growth rescue above about 28%, passing the limit was not always enough;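 note: yeast W303a lacking pdr1 and pdr3 grown in galactose medium; growth measured after three days at 30 °C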
* hit, by the source's call; / = no result shown.

SMILES | PrPC surface inh | Sa RN4220 lethal | ugtP null kill | DUSP3 inh | PfHsp40 rescue
O=C(Nc1ncc([N+](=O)[O-])s1)c1ccc2c(c1)OCO2 | -15.3 | / | / | -2.3 | -3.7
C#CCOCCOCCOCCNc1nc(N2CCN(C(=O)C(CCCCN)n3cc(C(N)CC(C)C)nn3)CC2)nc(N2CCN(C(=O)C(Cc3cc4ccccc4[nH]3)n3cc(C(N)C(C)CC)nn3)CC2)n1 (centres undefined) | / | 1.8 | 5.0 | / | /
Cc1nn(-c2ccccc2)c(N2CCCC2)c1C=NNC(=O)c1cc(-c2cccs2)nc2ccccc12 | / | 1.7 | 9.7 | / | /
C=CCN1C(=O)NC(c2ccccc2)(C(F)(F)F)SC1=C(C#N)c1nnc(N2CCOCC2)n1-c1ccccc1 (centres undefined) | / | 8.3 | -13.0 | / | /
O=C(O)CC(C(=O)O)N1C(=O)/C(=C/C=C/c2ccco2)SC1=S (centres undefined) | 3.7 | 1.7 | 2.9 | 54.3* | 14.3
Cc1ccc(S(=O)(=O)c2ccc([N+](=O)[O-])cn2)cc1 | 70.3* | 23.2 | 23.4 | 20.7 | 163.7*
CC1CCc2c(N3CCC(O)CC3)c(F)cc3c(=O)c(C(=O)O)cn1c23 (centres undefined) | 0.9 | 99.2* | 98.6* | / | 0.8
Cc1ccc2[nH]c3c(N4CCN(Cc5ccc6c(c5)OCO6)CC4)ncnc3c2c1 | 6.4 | 16.5 | 78.9 | 25.6 | /
O=C(NCCCN1CCCCC1)c1ccc(CS(=O)c2ccc(Cl)cc2)o1 (centres undefined) | -4.0 | 0.6 | 6.4 | 73.4 | 0.8
Cc1ccc(-c2nc3ccccc3c(=O)n2O)cc1 | -1.7 | 5.2 | 0.4 | -22.0 | 131.9*
COc1cc(C=NNc2nc(=O)[nH]nc2C)cc(OC)c1O | / | 4.5 | 6.3 | / | /
COc1ccc(C=NNC(N)=S)cc1OC(=O)c1cccc2ccccc12 | / | 1.6 | -1.2 | / | /
Cc1ccc2[nH]c3c(N4CCN(Cc5ccccc5)CC4)ncnc3c2c1 | 29.3* | 7.1 | 64.4 | 35.9 | -1.0
Cc1ccc(S(=O)(=O)NC(=O)Nc2ccc(N(C)C)cc2)cc1 | -30.1 | 4.2 | 10.8 | 52.2* | 0.5
O=C(CC1C(=O)N(c2ccc(F)c(F)c2)CC1Cc1ccccc1)Nc1ccccc1 (centres undefined) | / | -0.5 | 12.8 | / | /
O=C(Nc1ccccc1F)Nc1ccccc1OC(F)F | 1.1 | 0.3 | -3.3 | 56.3* | 0.1
CCOC(=O)c1c(C)oc2c1c(C=NCc1ccccn1)c(O)c1ccccc12 | -21.4 | 14.5 | 1.7 | 17.0 | -0.7
O=C(NC(=S)N1CCN(c2ccc(C(F)(F)F)cc2[N+](=O)[O-])CC1)c1cccs1 | -2.4 | 21.4 | 12.9 | 4.6 | 122.4*
O=C(NN=Cc1ccc2c(c1)OCO2)c1cccs1 | / | 3.3 | -6.4 | / | /
COc1cc(NC(=O)COC(=O)CC(NC(C)=O)c2ccccc2)cc(OC)c1 (centres undefined) | -7.5 | 2.3 | 11.4 | -19.2 | -0.2
COc1ccc(N(C(=O)c2ccncc2)S(=O)(=O)c2ccc(OC)c(OC)c2)cc1 | -5.7 | 2.0 | -9.9 | 21.2 | 0.6
O=C(O)c1ccccc1Nc1ccc([N+](=O)[O-])cc1C(=O)O | 0.9 | / | / | 25.0 | 0.2
CC(C)NC(=O)c1ccc(CSCc2ccccc2Cl)o1 | 16.4 | 1.0 | -0.1 | 56.9* | -3.4
Cc1ccc2c(C)c3ccc4ccccc4c3c[n+]2c1 | -34.4 | / | / | / | 368.1*
CC(C)[C@H](NC(=O)N1CC(=O)Nc2ccccc21)C(=O)Nc1nccs1 | 2.6 | -0.3 | 7.3 | -7.2 | 0.7
SMILES | PrPC surface inh | Sa RN4220 lethal | ugtP null kill | DUSP3 inh | PfHsp40 rescue
NC(=O)CSc1nnc(CNc2ccc(F)cc2)n1CC1CCCO1 (centres undefined) | 2.3 | -3.1 | -3.9 | -20.8 | -2.5
COc1cc(C(C)=O)ccc1OCc1cc(C(=O)N(C)CCC2CCCCO2)no1 (centres undefined) | -1.0 | 3.1 | -0.7 | 57.7* | 0.7
COc1ccc(NCc2nc3ccccc3n2CCOc2ccc(C)cc2)cc1 | 13.0 | -4.4 | -3.5 | -11.3 | 75.1*
CCC(C)(C)c1ccc(Oc2cccc(C(=O)O)c2)cc1 | -9.7 | 14.7 | -11.9 | 12.0 | -0.4
CCOC(=O)c1ccc(NC(=O)c2nc[nH]c2C(=O)NC(CC(C)C)C(=O)OC(C)(C)C)cc1 (centres undefined) | / | -0.7 | 3.4 | / | /
O=c1[nH]c(CN2CCN(C/C=C/c3ccccc3)CC2)nc2cc(Cl)ccc12 | -4.9 | 4.6 | 1.6 | 54.3* | -0.5
COc1cc(OC)c(C#N)c(S(=O)(=O)Cc2ccccc2)c1 | 6.8 | 10.4 | 4.6 | 13.2 | 64.1*
O=C(Nc1ccccc1-c1nc2ccccc2[nH]1)c1ccc(S(=O)(=O)N2CCCCC2)cc1 | -3.5 | 1.2 | -22.1 | 50.3* | -1.6
CCCCCc1ccc(OCCCC[n+]2ccc(C)cc2)c(CCCCC)c1 | 16.7 | 98.9* | 100.0* | -0.1 | 0.2
O=Nc1c(O)n(Cc2ccc(Cl)cc2Cl)c2ccccc12 | -6.8 | 0.5 | -17.7 | 17.2 | 90.0*
CCCCCCCSc1nsc(N)n1 | 6.6 | 8.2 | 88.9* | 57.3* | 3.9
COc1ccc([N+](=O)[O-])cc1NC(=O)Cn1ccsc1=N | -20.9 | 1.0 | 8.0 | 50.8* | -1.2
S=C(NN=Cc1ccccc1Cl)Nc1cccc(Cl)c1Cl | / | -7.9 | 98.7* | / | /
COc1ccc(-c2nc3ccccn3c2NCc2ccc3c(c2)OCO3)cc1 | -6.9 | 5.0 | 1.8 | 17.9 | 1.4
CC1CN(C(C)CO)C(=O)c2cccc(NC(=O)Cc3ccccc3)c2OC1CN(C)Cc1ccc(C(=O)O)cc1 (centres undefined) | / | 4.2 | -8.1 | / | /
C[C@@]12C(=O)Nc3ccc(Br)cc3C(=O)N1[C@H]1c3ccccc3OC[C@@H]1[C@@H]2c1ccccc1 | / | / | / | / | 127.6*
CCCC1Cc2ccccc2N1C(C)=O (centres undefined) | / | 3.4 | 1.1 | / | /
Cn1c(/C=C/c2ccc([N+](=O)[O-])o2)nc2ccccc2c1=O | / | 99.0* | 96.6* | 34.0 | 0.4
CCOC(=O)NN=Cc1ccc(OC)c(O)c1 | / | 2.1 | 7.0 | / | /
CCC1(CC)C(=O)C2=C3C(CC(C(=O)OC)CC(C(=O)OC)C31)C1C(=O)N(c3ccccc3)C(=O)C1C2C (centres undefined) | / | 2.7 | 0.4 | / | /
CC(C)c1ccc(C=NNC(=O)c2ccccc2Cl)cc1 | / | 0.5 | 23.8 | / | /
CC(=O)OCC1=CC2OC(=O)C3=COC(OC4OC(CO)C(O)C(O)C4O)C1C32 (centres undefined) | / | 9.0 | 0.9 | / | /
O=C(c1ccc([N+](=O)[O-])o1)N1CCN(Cc2ccccc2)CC1 | -13.8 | -1.0 | 0.8 | -3.8 | -0.8
Cc1cc(=O)[nH]c(NN=CC=Cc2ccccc2)n1 | / | -3.3 | -17.8 | / | /
C=CCc1cc(C=O)cc(OC)c1OCc1ccc(Cl)cc1 | 6.1 | -4.1 | 86.1* | 20.2 | 3.1
COc1ccccc1-c1sc2cc3c(cc2c1-c1ccc(OCCN2CCCCC2)cc1)OCO3 | 4.5 | 0.5 | 12.2 | / | 43.3*
O=P(Oc1ccccc1)(Oc1ccccc1)C(O)c1ccc(Cl)cc1 (centres undefined) | 5.5 | 8.3 | 1.4 | / | 140.2*
